ChEMBL document CHEMBL4513216, “Probing the Open Global Health Chemical Diversity Library for Multistage-Active Starting Points for Next-Generation Antimalarials” (ACS Infect Dis, 2020)
In all, about 69,000 compounds went through this assay and about 8,600 (12%) showed an effect of 50% or more. The full list was thinned out, with strong results kept by preference.

The molecules below were run on Plasmodium berghei (assay: Screen against P. berghei liver stage (PbLuc), transformed with Luciferase, at 10uM). Settings: tested at 10 uM.
Assay type: functional, HepG2
CN(C)C(=O)c1nc2c(n1C)CCN(Cc1ccccc1)C2 was tested, and the INHIBITION was -31.4%.
With Cc1cccc(C(=O)N2CCN(S(C)(=O)=O)[C@@H](C)C2)c1C the INHIBITION was 40.3%.
In the case of Cc1nc(C)n(CC2CN(Cc3cscn3)CCO2)n1 (centres undefined), the INHIBITION is reported as 21.935%.
In the case of Cc1cccnc1CN1CCN(c2noc(-c3ccccc3)n2)CC1, the INHIBITION is reported as -13.2%.
Cc1ccc(CN2CCOC3(CCCN(c4cccc(F)c4)C3)C2)o1 (centres undefined) gave an INHIBITION of 81.2%.
Cn1ccnc1CC1CCCN(Cc2noc(C3CC3)n2)C1 (centres undefined) showed an INHIBITION of 9.14%.
Work on Cc1cccc2c(=O)c(C(=O)N3CCCC4(CN(C)C(=O)O4)C3)c[nH]c12 (centres undefined) yielded an INHIBITION of 60.1%.
CCOC1CCN(CCc2nc(-c3cccc(Cl)c3)no2)CC1 was tested, and the INHIBITION was 46.3%.
Molecule NC(=O)C(NC1CCN(CC2CCCCC2)CC1)c1ccc(F)cc1 (centres undefined) has an INHIBITION of -55.1%.
Cc1cccc(C(=O)N2CCc3c(CN(C)C)nn(C)c3C2)n1 showed an INHIBITION of 38.3%.
CO[C@@H]1CC[C@H]2[C@H]1OCCN2C(=O)COc1ccc(C)cc1 gave an INHIBITION of 47.5%.
For CNc1ncc(CN(C)Cc2cc(O)c3cccc(Cl)c3n2)cn1, the INHIBITION was 60.4%.
With COc1cc(CN(Cc2ccccn2)CC(C)C)cc2c1OCO2 the INHIBITION was 36.2%.
Cc1ccc(CNC(=O)N(C)Cc2cnn(C)c2)s1 was tested, and the INHIBITION was 25.5%.
Work on CCC(NCCn1cc(C)cn1)C(=O)Nc1cc(C)on1 (centres undefined) yielded an INHIBITION of 35.4%.
For O=C(O)c1csc(S(=O)(=O)N2CCCc3ccc(F)cc32)c1, the INHIBITION was -9.67%.
Work on Cc1ccc(C(=O)N2CCO[C@H]3[C@@H](OCc4ccccn4)CC[C@@H]32)o1 yielded an INHIBITION of 3.47%.
For N#Cc1ccccc1N1CCCN(C(=O)CCc2ccco2)CC1, the INHIBITION was -2.53%.
Molecule CSCCc1c(-c2ccccc2)ncn1CC(C)(C)N1CCCC1 has an INHIBITION of 26.7%.
COc1cccc(OCC(=O)N2CCC3(CC2)[C@H](O)C[C@@H]3OC)c1 showed an INHIBITION of -14.1%.
With Cc1ccccc1C(=O)N1CCO[C@H]2[C@H](OCCN(C)C)CC[C@@H]21 the INHIBITION was -0.371%.
COc1ccccc1Cc1nnc(SCCS(C)(=O)=O)o1 showed an INHIBITION of 53.8%.
CN1CCN(C2CCN(c3ccnc(-c4ccccc4)n3)CC2)C1=O was tested, and the INHIBITION was 91.1%.
With O=C(NC1CC1)c1cn(C2CCN(c3cc(C4CC4)ncn3)CC2)nn1 the INHIBITION was 39.3%.
CCCc1nn(Cc2csc(CC)n2)c(=O)o1 gave an INHIBITION of 61%.
For Cc1csc([C@@H]2C[C@@H]3CCN(Cc4cnn(C)c4)C[C@H]3O2)n1, the INHIBITION was -3.19%.
Work on Cc1nn(C)c(C)c1C1CCCN1CC(=O)NCc1ccco1 (centres undefined) yielded an INHIBITION of 7.12%.
For COc1coc(CN2CCCC(CCc3ccc(F)c(F)c3)C2)cc1=O (centres undefined), the INHIBITION was 63.6%.
Work on N#Cc1cccnc1N1CCCC(CO)(Cc2cccc(Cl)c2)C1 (centres undefined) yielded an INHIBITION of -84%.
Molecule Cc1cncc(C(=O)N2CCCC(O)(CO)C2)c1 (centres undefined) has an INHIBITION of 15.1%.
Molecule CC(C)(C)OC(=O)N(CCNS(=O)(=O)N1CCOCC1)C1CC1 has an INHIBITION of -28%.
COc1cccc(C2CCCN2C(=O)c2cc3c(nc2OC)CCC3)c1 (centres undefined) gave an INHIBITION of -10.8%.
O=C(N[C@@H]1CN(Cc2ccc(F)cc2)C[C@H]1O)c1cscn1 showed an INHIBITION of 10%.
CN(C)C(=O)c1ccc(C2CCCN2C(=O)c2ccccc2N(C)C)s1 (centres undefined) was tested, and the INHIBITION was 39.1%.
With CCC(C(=O)NCCc1nc(C)cc(C(F)(F)F)n1)n1cccn1 (centres undefined) the INHIBITION was 57%.
For c1ccc(-c2nnc(CN3CCCC3Cn3cncn3)o2)cc1 (centres undefined), the INHIBITION was -41.6%.
COc1ncccc1CN1C[C@H]2CCN(c3ncccn3)C[C@H]2C1 showed an INHIBITION of 56.4%.
Cc1nc(CN2CCCC(c3cc(C(N)=O)[nH]n3)C2)oc1C (centres undefined) was tested, and the INHIBITION was -0.113%.
For CCOC1CC2(CCN(C(=O)Cc3ccccn3)CC2)C1, the INHIBITION was 31.2%.
c1csc(CN2CCc3nc(N4CCOCC4)nc(NC4CC4)c3C2)n1 showed an INHIBITION of 57.1%.
CCCn1cc(C(=O)NC2CCC(n3cnnc3)CC2)c(C)n1 (centres undefined) gave an INHIBITION of 18.5%.
CC(C)N(CCCNC(=O)C1CC1)S(C)(=O)=O showed an INHIBITION of 5.91%.
With Cc1nc(CN2CCC23CCN(C(=O)c2ccncc2)CC3)cs1 the INHIBITION was 12.7%.
Molecule Cc1ccc(-c2nc(CN3CCn4c(nnc4C4CC4)C3)no2)cc1 has an INHIBITION of 24.7%.
Cn1c(C2CCCCN2C(=O)CN2CCCC2=O)nc2ccccc21 (centres undefined) gave an INHIBITION of 61.5%.
Work on CC(=O)N1CC2(CCCC2)c2ccccc21 yielded an INHIBITION of 7.21%.
Work on CCO[C@@H]1CC[C@H]2[C@H]1OCCN2C(=O)c1nn(C)c2ccccc12 yielded an INHIBITION of 22.6%.
COc1ccc(CCC2CCCN(CC(=O)O)C2)cc1 (centres undefined) showed an INHIBITION of 23.9%.
CNc1cc(N2CCCC2CNCc2ccc(Cl)o2)ncn1 (centres undefined) was tested, and the INHIBITION was 56.9%.
Molecule O=C(O)c1cccnc1CN1CCCCC1CCc1ccccn1 (centres undefined) has an INHIBITION of 37.6%.
With COc1cccc([C@H]2CN(C(=O)c3noc4c3CCCC4)C[C@@H]2N)c1 the INHIBITION was 31.4%.
Work on CCNc1ncc(C(=O)NCCCc2ccncc2)cn1 yielded an INHIBITION of 19.4%.
CC(=O)Nc1ccc(C(=O)N2CCSCC2c2ccc(C)o2)cc1 (centres undefined) was tested, and the INHIBITION was -14.3%.
Molecule COc1nc2c(cc1C(=O)N1CC[C@H](CO)[C@@H](O)C1)CCC2 has an INHIBITION of 61%.
Molecule CC1=Nc2c(c(=O)[nH]n2C2CCCC2)C(c2ccc(C(=O)O)cc2)S1 (centres undefined) has an INHIBITION of 26.65%.
COc1cc(C)c(CN2CCc3nc4ccsc4c(=O)n3CC2)cc1C was tested, and the INHIBITION was 89.3%.
For Nc1nc2c(c(N3CCC(CCn4cccn4)CC3)n1)CCNCC2, the INHIBITION was 31.4%.
In the case of CCC(CC)C(=O)NCc1cn2cc(Br)ccc2n1, the INHIBITION is reported as 50%.
Work on O=C1C[C@@H]2CC[C@H](CN1)N2C(=O)CCc1ccsc1 yielded an INHIBITION of 36.7%.
Work on Cc1cc(N2CCN(C(=O)CCc3scnc3C)CC2)nc(N)n1 yielded an INHIBITION of -6.72%.
In the case of O=C(Nc1ccccc1OCCc1ccccn1)N1CCOCC(O)C1 (centres undefined), the INHIBITION is reported as 12.3%.
CCCC(C)N(C)C(=O)c1nc(S(C)(=O)=O)n2ccccc12 (centres undefined) gave an INHIBITION of -8.95%.
With CS(=O)(=O)c1snnc1C1CCN(Cc2cccnc2)CC1 the INHIBITION was 48.6%.
O=C(Nc1ncc[nH]1)c1cc(-c2cccnc2)n[nH]1 gave an INHIBITION of 57%.
For CC(C)[C@H]1CN(Cc2ccccn2)C[C@@H]1NC(=O)CC1CCC1, the INHIBITION was 41.8%.
In the case of CO[C@@H]1CN(S(=O)(=O)c2cn(C)cn2)[C@@H]2CCCO[C@@H]21, the INHIBITION is reported as -66.7%.
Work on N#CCCN(C(=O)CN1CCCC1Cc1ccccc1)c1ccccc1 (centres undefined) yielded an INHIBITION of 38.5%.
Work on CN(CCc1ccccn1)Cc1nccn1Cc1ccccc1 yielded an INHIBITION of 81.2%.
COCC1CN(S(=O)(=O)N(C)C)Cc2cnn(CC3CCCC3)c21 (centres undefined) was tested, and the INHIBITION was -17.1%.
Molecule O=C(CN1CCCC1CCCO)NCc1ccccn1 (centres undefined) has an INHIBITION of 29.4%.
In the case of O=C(NCc1nnc2n1CCCCC2)N(Cc1ccncc1)C1CC1, the INHIBITION is reported as 26.5%.
With NC(=O)c1cccc(CN2CCOC(Cn3cccn3)C2)c1 (centres undefined) the INHIBITION was 30.2%.
Cn1nccc1C(=O)N1CCC(c2ncc(Cl)cc2S(C)(=O)=O)CC1 gave an INHIBITION of 30.4%.
Molecule O=C1CCC2(CCN(Cc3cscn3)CC2)CN1CC1CCCO1 (centres undefined) has an INHIBITION of -23.5%.
Cc1oncc1C(=O)N1CC[C@@H]2[C@@H]1CC(=O)N2Cc1cccnc1 showed an INHIBITION of 8.66%.
In the case of CC(C)c1noc(OCc2cccc(S(=O)(=O)N(C)C)c2)n1, the INHIBITION is reported as 37.8%.
Molecule Cc1ccc(C2CSCCN2C(=O)c2ccnc(N(C)C)c2)o1 (centres undefined) has an INHIBITION of 12.3%.
With Cc1ncc2c(n1)C1(CCN(C(=O)C(C)C)CC1)OCC2 the INHIBITION was 3.89%.
In the case of Cc1cc(C(=O)N2C[C@@H]3CCCO[C@@H]3[C@H](N3CCOCC3)C2)c(C)[nH]1, the INHIBITION is reported as 4.02%.
CCn1nc(C)c(-c2cncn2CCN(C)C2CCCC2)c1C showed an INHIBITION of 27.6%.
Molecule COc1ccccc1CC1CCCN(CCC#N)C1 (centres undefined) has an INHIBITION of 9.32%.
Molecule Cc1nonc1C1CCCN1C(=O)c1cn2ccsc2n1 (centres undefined) has an INHIBITION of -16.6%.
Work on Cc1cc(CN2CCC(C(=O)O)(n3ccc(-c4ccco4)n3)CC2)on1 yielded an INHIBITION of 1.48%.
Molecule O=C(NCCCO)c1nnsc1-c1ccccc1 has an INHIBITION of 46.6%.
Molecule CCC1(CC)CC(=O)N(CC(O)c2ccc(Cl)cc2)C1=O (centres undefined) has an INHIBITION of 7.3%.
Molecule O=C(c1ccccc1)N1C[C@@H]2CCCO[C@@H]2[C@H](N2CCOCC2)C1 has an INHIBITION of 49.7%.
For Cc1nc(CN2CCCC(CCc3ccccc3C)C2)c[nH]1 (centres undefined), the INHIBITION was 47.6%.
Molecule Cc1ccc(=O)n(CC2(O)CCN(Cc3ccoc3)CC2)n1 has an INHIBITION of -59.9%.
For CC(C)N(CC(N)=O)Cc1csc(C(C)(C)C)n1, the INHIBITION was -7.31%.
Molecule COCCN1C=NC2(CCC(C(=O)Nc3ccc(C)cc3)CC2)C1=O (centres undefined) has an INHIBITION of 63.5%.
Molecule CC(c1ccco1)N(C(=O)c1cc2c([nH]c1=O)CCCC2=O)C1CC1 (centres undefined) has an INHIBITION of -65.3%.
Molecule CN(C)c1ncc(I)c(C2CCCCN2C)n1 (centres undefined) has an INHIBITION of -0.232%.
COC(=O)C(CNC(=O)Nc1nncs1)Cc1cccc(C)c1 (centres undefined) showed an INHIBITION of 76.8%.
OC1(CN2CCCCC2)CCN(c2nccc(C(F)(F)F)n2)C1 (centres undefined) showed an INHIBITION of 46.7%.
Work on COCC(=O)N1CC(=O)c2sc(Nc3ccc(F)cc3F)nc2C1 yielded an INHIBITION of 53%.
For COCCNC(=O)Nc1ccc(-n2cncn2)c(C(F)(F)F)c1, the INHIBITION was 21.8%.
CN(Cc1cc(C(C)(C)C)n[nH]1)Cc1c[nH]nc1-c1ccc(F)cc1 was tested, and the INHIBITION was 47.6%.
With O=C1CC2(CCN(Cc3ccoc3)C2)CN1c1cncnc1 (centres undefined) the INHIBITION was 43.9%.
In the case of Cc1cccc(C2(C(=O)NCC3CCN(CC(F)(F)F)C3)CCC2)c1 (centres undefined), the INHIBITION is reported as 5.03%.
For CC(CNC(=O)c1cc(Cl)ccc1F)N1CCCC1 (centres undefined), the INHIBITION was 33.8%.
Molecule CCc1nccn1-c1cncc(C2CCCN2Cc2ccc(F)cc2)n1 (centres undefined) has an INHIBITION of 31.1%.
c1cnc(N2CCN(CCn3ccnc3-c3ccncc3)CC2)nc1 showed an INHIBITION of 50.5%.
Cc1noc(C(C)N2CCC(c3nc4ccccc4[nH]3)CC2)n1 (centres undefined) gave an INHIBITION of 35.4%.
Cc1ncccc1NS(=O)(=O)Cc1cccc(F)c1 gave an INHIBITION of 3.19%.
Work on O=C(NCC1CCCCC1)N1C[C@@H]2C[C@H](C(=O)N3CCOCC3)[C@H](C1)O2 yielded an INHIBITION of 22.2%.
For COC(=O)N1CCCCC1C(=O)N1CCN(c2cccnc2)CC1 (centres undefined), the INHIBITION was 82.2%.
Work on Cc1nc(C(C)C)sc1C(=O)NCCNc1ncccc1C#N yielded an INHIBITION of -29.1%.
Cc1cc(N(C)C)nc(N2CCCC2c2ccccn2)n1 (centres undefined) was tested, and the INHIBITION was -30%.
CC(c1nc(C2CC2)no1)N1CCc2c(ncn2C)C1 (centres undefined) gave an INHIBITION of 56%.
